Records with an inconclusive call do not appear. Active and inactive are the calls of the source. Unless noted, the call rests on the fitted dose curve; in most records, active means well fitted curve in the direction sought with a large enough effect in the repeat runs; inconclusive means weak or mixed curves; inactive means no such curve, though single readings can be large; an effect the other way counts as inactive or inconclusive.
Columns and labels:
[1] = qHTS assay to identify small molecule agonists of the vitamin D receptor (VDR) signaling pathway - cell viability counter screen (AID 743224); further: nearly all actives have a fitted effect of over 50% in size
Outline: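 Plated VDR-bla cells (4 h, 37C) received compound, incubated 16 h, then LiveBLAzer substrate 2 h RT; CellTiter-Glo added afterwards, luminescence read at 30 min.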

[2] = qHTS assay to identify small molecule antagonists of the vitamin D receptor (VDR) signaling pathway - cell viability counter screen (AID 743225); further: nearly all actives have a fitted effect of over 50% in size
Outline: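 Viability counter screen run in the same wells as the beta-lactamase reporter assay: HEK 293T VDR-UAS-bla cells, 16 h compound exposure at 37C with 3 nM (final) 1-alpha,25-dihydroxyvitamin D3. CellTiter-Glo luminescence, 30 min, room temperature.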

[3] = qHTS assay to identify small molecule agonists of the NFkB signaling pathway (AID 1159509; active means well fitted curve in the direction sought with a large enough effect in the signal ratio in the repeat runs, not every such curve was filed as active; the % refers to the signal ratio)
Outline: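 After overnight attachment, reporter cells received test compounds, DMSO or positive controls and were incubated 5 hr at 37 C. FRET substrate was then added for 1.5 hr at room temperature before dual-emission fluorescence reading.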

[4] = qHTS assay to identify small molecule agonists of the NFkB signaling pathway - cell viability counter screen (AID 1159515; calls by dose curve; further: nearly all actives have a fitted effect of over 55% in size)
Outline: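 Using the same wells as the NFkB reporter read, ME-180 NFkB-bla cells given compounds for 5 hr were assessed for viability via CellTiter-Glo, with luminescence taken after a 30 min room-temperature incubation.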

[5] = qHTS assay to identify small molecule agonists of the endoplasmic reticulum stress response signaling pathway (AID 1159516; active means well fitted activation curve with a large enough effect in the signal ratio in the repeat runs, not every such curve was filed as active; the % refers to the signal ratio)
Outline: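 An ESRE-bla HeLa cell assay: compounds were pin-transferred from DMSO onto overnight-plated cells and left 5 hr at 37 C. Substrate was then loaded for 2 hr at room temperature before reading fluorescence at 460 nm and 530 nm.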

[6] = qHTS assay to identify small molecule antagonists of the retinoid-related orphan receptor gamma (ROR-gamma) signaling pathway - cell viability counter screen (AID 1159520); further: nearly all actives have a fitted effect of over 50% in size
Outline: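 Tet-on ROR gamma CHO cells (1,000/well) were plated 4 hr, given compounds in DMSO for 2 hr at 37 C, then induced with 1 uM final doxycycline for 16 hr. Viability was read as ATP by CellTiter-Glo luminescence after 30 min.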

[7] = target: Nuclear receptor ROR-gamma (Homo sapiens) (UniProt P51449); assay: qHTS assay to identify small molecule antagonists of the retinoid-related orphan receptor gamma (ROR-gamma) signaling pathway (AID 1159521;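 further: CHO cells with doxycycline inducible ROR-gamma driving an RORE luciferase reporter; top concentration of the series differs between compounds; nearly all actives have a fitted effect of over 50% in size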)
Outline: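 Luminescence readout (ONE-Glo, 30 min RT) after 16 h doxycycline induction; loss of signal scored as antagonism. CHO cells with TET-inducible RORγ and RORE-LUC reporter; compounds added 2 h before 1 uM final doxycycline.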

[8] = qHTS assay to identify small molecule agonists of the AP-1 signaling pathway - cell viability counter screen (AID 1159525; calls by dose curve; further: nearly all actives have a fitted effect of over 55% in size)
Outline: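 ME-180 AP-1-bla, 2500 cells/well, Opti-MEM + 0.5% dialyzed FBS; overnight 37 °C; cpd 15-pt titration, 5 h 37 °C; CellTiter-Glo 30 min RT; luminescence read; normalised to TOAB and DMSO controls.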

[9] = qHTS assay to identify small molecule agonists of the AP-1 signaling pathway (AID 1159526; calls by dose curve)
[10] = target: Retinoic acid receptor RXR-alpha (Homo sapiens) (UniProt P19793); assay: qHTS assay to identify small molecule agonists of the RXR signaling pathway (AID 1159527; calls by dose curve; further: nearly all actives have a fitted effect of over 35% in size)
Sequence of Retinoic acid receptor RXR-alpha (Homo sapiens) (P19793 whole entry, looked up): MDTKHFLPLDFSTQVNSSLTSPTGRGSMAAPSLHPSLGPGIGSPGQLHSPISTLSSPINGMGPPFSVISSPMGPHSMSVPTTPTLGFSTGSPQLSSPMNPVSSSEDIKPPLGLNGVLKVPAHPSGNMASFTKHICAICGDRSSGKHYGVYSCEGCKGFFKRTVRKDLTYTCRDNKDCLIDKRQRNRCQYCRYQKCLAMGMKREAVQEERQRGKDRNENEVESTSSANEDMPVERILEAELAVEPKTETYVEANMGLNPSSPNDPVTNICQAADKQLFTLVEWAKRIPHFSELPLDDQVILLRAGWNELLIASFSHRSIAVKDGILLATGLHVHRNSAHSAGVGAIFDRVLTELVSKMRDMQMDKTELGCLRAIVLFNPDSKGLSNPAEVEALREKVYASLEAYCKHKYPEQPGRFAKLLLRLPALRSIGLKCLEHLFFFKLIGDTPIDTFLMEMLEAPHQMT
Outline: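 Agonist mode; 9-cis retinoic acid positive control. HEK 293T UAS-bla reporter cells, 2% charcoal-stripped FBS, 16 hr compound exposure at 37 C/5% CO2. LiveBLAzer B/G FRET substrate 2 hr RT; ex 405, em 460/530 nm.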

[11] = qHTS assay to identify small molecule agonists of the RXR signaling pathway - cell viability counter screen (AID 1159529); further: nearly all actives have a fitted effect of over 50% in size
Outline: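 Luminescence from CellTiter-Glo (30 min, RT) measured viability in the same wells as the beta-lactamase reporter readout. Cells: GeneBLAzer RXR-alpha HEK 293T, 2% charcoal-stripped FBS. Compound exposure 16 hr, 37 C.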

[12] = qHTS assay to identify small molecule antagonists of the retinoid acid receptor (RAR) signaling pathway - cell viability counter screen (AID 1159551); further: nearly all actives have a fitted effect of over 35% in size
Outline: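 Retinol-stimulated (1 uM final) C3RL4 cells, compound 6 h, 37 C; readout CellTiter-Glo luminescence (ATP) after 30 min RT incubation.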

[13] = qHTS assay to identify small molecule antagonists of the retinoic acid receptor (RAR) signaling pathway (AID 1159552; further: nearly all actives have a fitted effect of over 50% in size)
Outline: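 Luminescence from a RARE luciferase reporter in C3RL4 cells served as read-out. Cells received compounds together with 1 uM final retinol and incubated 6 hr at 37 C before detection reagent was added for 30 min at room temperature.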

[14] = qHTS assay to identify small molecule agonists of the retinoic acid receptor (RAR) signaling pathway (AID 1159553); details: C3RL4 RARE luciferase reporter, agonist, 6 h; activation: at 73.3 µM (top of the series)
Outline: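 Reporter readout comes from luciferase under RARE control in C3RL4 cells; compound exposure lasts 6 hr at 37 C in 5% CO2, and luminescence is recorded following a 30 min room-temperature incubation with reagent.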

[15] = qHTS assay to identify small molecule antagonists of the estrogen related receptor (ERR) signaling pathway from Tox21 library - cell viability counter screen (AID 1224834); further: nearly all actives have a fitted effect of over 30% in size
Outline: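 After 17.5 h of compound exposure at 37 C, ERR cells are incubated with CellTiter-Fluor for 30 min and fluorescence intensity serves as the viability measure.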

[16] = target: Luciferin 4-monooxygenase (Photinus pyralis) (UniProt P08659); assay: qHTS assay to identify small molecule inhibitors of firefly luciferase (AID 1224835); further: nearly all actives have a fitted effect of over 25% in size
Sequence of Luciferin 4-monooxygenase (Photinus pyralis) (P08659 whole entry, looked up): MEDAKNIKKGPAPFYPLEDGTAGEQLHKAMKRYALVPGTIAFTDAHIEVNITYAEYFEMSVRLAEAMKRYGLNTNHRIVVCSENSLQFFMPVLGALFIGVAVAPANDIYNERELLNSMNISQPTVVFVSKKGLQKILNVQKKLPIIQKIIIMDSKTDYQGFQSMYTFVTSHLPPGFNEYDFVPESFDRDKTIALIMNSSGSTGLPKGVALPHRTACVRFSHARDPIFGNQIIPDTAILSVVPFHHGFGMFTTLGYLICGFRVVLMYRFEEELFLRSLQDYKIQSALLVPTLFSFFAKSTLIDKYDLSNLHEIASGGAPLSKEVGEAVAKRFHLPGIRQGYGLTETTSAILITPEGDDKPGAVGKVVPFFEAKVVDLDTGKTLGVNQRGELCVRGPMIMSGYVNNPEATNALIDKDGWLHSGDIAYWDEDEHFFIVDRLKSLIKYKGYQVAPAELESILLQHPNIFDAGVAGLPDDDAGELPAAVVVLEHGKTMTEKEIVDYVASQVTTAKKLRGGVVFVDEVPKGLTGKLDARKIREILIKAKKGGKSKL
Outline: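 Quantitative HTS format; KM concentrations of both substrates. Purified P. pyralis FLuc activity quantified from luminescence images.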

[17] = qHTS assay to identify small molecule agonists of the constitutive androstane receptor (CAR) signaling pathway - cell viability counter screen (AID 1224836); further: nearly all actives have a fitted effect of over 45% in size
Outline: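 Viability read-out: CellTiter-Fluor fluorescence after 23 h compound exposure at 37 C/5% CO2 in double-stable HepG2-CYP2B6-hCAR cells, with PK11195 present at 0.75 uM final; compounds tested in 15-point titration.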

[18] = qHTS assay to identify small molecule antagonists of the constitutive androstane receptor (CAR) signaling pathway - cell viability counter screen (AID 1224837); further: nearly all actives have a fitted effect of over 45% in size
Outline: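 Counter screen run in HepG2-CYP2B6-hCAR cells: 4 hr settle, compound titration (15 concentrations) with 50 nM CITCO, 23 hr at 37 C/5% CO2, CellTiter-Fluor fluorescence.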

[19] = target: Nuclear receptor subfamily 1 group I member 3 (Homo sapiens) (UniProt Q14994); assay: qHTS assay to identify small molecule antagonists of the constitutive androstane receptor (CAR) signaling pathway (AID 1224838);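 further: HepG2 cells stably expressing hCAR with CYP2B6 luciferase reporter stimulated by CITCO; nearly all actives have a fitted effect of over 40% in size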
Sequence of Nuclear receptor subfamily 1 group I member 3 (Homo sapiens) (Q14994 whole entry, looked up): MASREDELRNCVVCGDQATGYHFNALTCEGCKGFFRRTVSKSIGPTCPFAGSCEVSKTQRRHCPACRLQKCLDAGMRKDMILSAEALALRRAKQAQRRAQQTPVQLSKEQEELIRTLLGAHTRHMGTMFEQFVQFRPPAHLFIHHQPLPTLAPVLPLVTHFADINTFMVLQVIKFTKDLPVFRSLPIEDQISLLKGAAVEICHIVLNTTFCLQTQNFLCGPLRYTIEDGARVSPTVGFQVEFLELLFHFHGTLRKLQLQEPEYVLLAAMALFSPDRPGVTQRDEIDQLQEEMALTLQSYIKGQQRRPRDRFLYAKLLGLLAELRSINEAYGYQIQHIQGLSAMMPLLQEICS
Outline: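 Cell line: HepG2 double-stable for hCAR and CYP2B6-2.2kb reporter. Agonist: CITCO, 50 nM final. Compounds: 15 concentrations, 24 h, 37 C. Detection: ONE-Glo luminescence.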

[20] = qHTS assay to identify small molecule agonists of the endoplasmic reticulum stress response signaling pathway - cell viability counter screen (AID 1159517; calls by dose curve)
Outline: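 Luminescence readout: CellTiter-Glo, 30 min RT, same wells as the ESRE-bla reporter read. HeLa ESRE-bla, 1,500 cells/well, o/n 37 C; cpd 5 hr 37 C/5% CO2.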

Measured: Potency

O=S(=O)(O)c1cc(O)ccc1O
not listed: [19] | [20]
inactive: all other assays above

CN(C1CCCCC1)S(=O)(=O)c1ccccc1N
not listed: [20]
inactive: all other assays above

OC(CCN1CCCCC1)(c1ccccc1)c1ccccc1
not listed: [1] | [8] | [11] | [18] | [19]
inactive: all other assays above

CC(C)COC(=O)CCCCC(=O)OCC(C)C
not listed: [11] | [14] | [19] | [20]
inactive: all other assays above

Nc1ccc(S(=O)(=O)NC(=O)c2ccccc2)cc1
not listed: [19] | [20]
inactive: all other assays above

CCN(Cc1cccc(S(=O)(=O)O)c1)c1ccccc1
not listed: [16] | [20]
inactive: all other assays above

CC(=O)OCCCc1ccccc1
not listed: [8] | [14] | [19] | [20]
inactive: all other assays above

Cc1ncc([N+](=O)[O-])n1CC(O)CCl (configuration not stated)
not listed: [16] | [18] | [20]
inactive: all other assays above

From PubChem BioAssay (Tox21)
